Calls of active or inactive are those of the source.
Tests used:
Albumin (Bos taurus) = Albumin (Bos taurus) (UniProt P02769); assay: bovine serum albumin binders on microarray, profiling panel, artefact control for SMM control protein annotation, biochemical, small-molecule microarray, Alexa647 label, 635/667 nm fluorescence (AID 1118); details: BSA-A647 binding, fluorescence 635 nm, higher = more signal;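 note: score merges 667 nm emission intensity and signal-to-noise per printed compound spot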
[1] = small-molecule microarray binders of probe aXIP, primary screen, biochemical, NeuroSMM set, 635/667 nm fluorescence (AID 1119); details: higher = more signal, called active from +8 up or from −8 down;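 note: probe is the protein aXip251-270 applied at 1 µg/mL to compound-printed slides; binding of probe to printed compounds measured as 667 nm fluorescence plus signal to noise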
[2] = small-molecule binders of probe aNOTCH3, primary screen, biochemical, small-molecule microarray, 635/667 nm fluorescence (AID 1120); details: higher = more signal;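 note: probe is a biotin-tagged antibody raised against NOTCH3 rather than NOTCH3 protein; score merges spot fluorescence near 667 nm with spot signal to noise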
[3] = small-molecule binders of probe aNOTCH2, primary screen, biochemical, small-molecule microarray, 635/667 nm fluorescence (AID 1121); details: higher = more signal;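 note: score merges feature fluorescence read at 667 nm with its signal to noise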
[4] = molecular target: Carbonic anhydrase 2 (Homo sapiens) (UniProt P00918); assay: CAII small-molecule binders, profiling panel, biochemical, small-molecule microarray, Alexa647-labelled CAII (AID 1122); details: CAII-A647 binding fluorescence, higher = more signal
[5] = COS7 lysate on small-molecule microarray, probe aHis, 635 nm (AID 1123); details: COS7 cell lysate, fluorescence, higher = more signal;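 note: z-score combines 667nm fluorescence intensity with signal-to-noise per printed compound spot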
[6] = compound binding in COS7 lysate, probe aLAP1, primary screen, cell lysate, small-molecule microarray (AID 1124); details: probe aLAP1, fluorescence, higher = more signal;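 note: lysate comes from COS7 cells expressing LAP1 and is applied at 0.3 µg/mL; score merges spot fluorescence near 667 nm with signal-to-noise over triplicate slides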
Sam68 (KHDRBS1) = assay: Sam68 small-molecule binders, primary screen, biochemical, small-molecule microarray, 635 nm fluorescence (AID 1125); details: small-molecule microarray binding, higher = more signal;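 note: score merges 667 nm channel intensity with signal to noise over triplicate slides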
[7] = tested on: Chordin-like protein 2 (CHRDL2); assay: CHRDL2 small-molecule binders, primary screen, biochemical, small-molecule microarray, 635 nm fluorescence (AID 1126); details: small-molecule microarray binding, fluorescence 635 nm; higher = more signal;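 note: printed compound slides probed with Chrdl2 protein at 4 µg/mL for 1 h at 4 C; score merges 667 nm emission intensity with signal to noise over three replicate slides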
[8] = molecular target: Concanavalin-A (Canavalia ensiformis) (UniProt P02866); assay: ConA small-molecule binders, primary screen, artefact control for SMM control protein annotation, biochemical, small-molecule microarray, Alexa647 label, 635 nm (AID 1127); details: ConA-A647 binding fluorescence, higher = more signal;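 note: z combines 667 nm emission intensity with signal-to-noise across three replicate slides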
Sequence of Concanavalin-A (Canavalia ensiformis) (P02866 whole entry, looked up): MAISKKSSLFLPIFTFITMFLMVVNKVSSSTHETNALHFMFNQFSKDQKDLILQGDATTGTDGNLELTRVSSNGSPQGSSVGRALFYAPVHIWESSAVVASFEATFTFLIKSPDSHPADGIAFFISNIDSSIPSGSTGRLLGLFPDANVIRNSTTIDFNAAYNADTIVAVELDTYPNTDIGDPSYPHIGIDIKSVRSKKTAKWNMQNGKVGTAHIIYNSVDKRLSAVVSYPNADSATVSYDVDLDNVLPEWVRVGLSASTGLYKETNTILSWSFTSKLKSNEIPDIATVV

Sequence of Albumin (Bos taurus) (P02769 whole entry, looked up): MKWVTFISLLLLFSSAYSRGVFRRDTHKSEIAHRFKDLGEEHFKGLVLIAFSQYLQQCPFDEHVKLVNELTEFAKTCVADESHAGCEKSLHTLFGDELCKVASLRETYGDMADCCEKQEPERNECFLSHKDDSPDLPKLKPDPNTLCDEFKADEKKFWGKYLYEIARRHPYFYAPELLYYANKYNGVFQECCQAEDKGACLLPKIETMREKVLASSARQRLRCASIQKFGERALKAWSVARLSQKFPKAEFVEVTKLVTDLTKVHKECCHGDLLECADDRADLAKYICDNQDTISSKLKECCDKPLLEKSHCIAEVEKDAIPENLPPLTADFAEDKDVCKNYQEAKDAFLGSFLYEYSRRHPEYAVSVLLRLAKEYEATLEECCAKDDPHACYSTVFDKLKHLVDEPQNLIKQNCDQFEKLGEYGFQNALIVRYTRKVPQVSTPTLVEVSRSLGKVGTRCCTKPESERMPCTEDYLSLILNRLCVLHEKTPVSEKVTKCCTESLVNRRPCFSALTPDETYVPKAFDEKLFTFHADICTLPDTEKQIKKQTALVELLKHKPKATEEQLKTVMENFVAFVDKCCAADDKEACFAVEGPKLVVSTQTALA

SMILES | composite z-score (Albumin (Bos taurus)) | composite Z-score [1] | composite z-score [2] | composite z-score [3] | composite z-score [4] | composite z-score [5] | composite z-score [6] | composite z-score (Sam68 (KHDRBS1)) | composite z-score [7] | composite z-score [8]
O=C1O[C@H](c2ccccc2)[C@H](c2ccccc2)N2[C@H]1[C@@H](C(=O)Nc1nc3ccccc3s1)[C@]1(C(=O)Nc3ccc(C#CC4(O)CCCCCC4)cc31)[C@H]2c1ccc(OCCO)cc1 | 0.8 | 0.905 (inactive) | -0.0562 | 0.146 | 0.219 | 1.46 | 1.7 | 1.3 | 0.508 | 1.11
COC(=O)[C@@]1(Cc2ccc(F)cc2)[C@H]2c3cc(C(=O)N4CCCC4)n(Cc4ccc(C)o4)c3C[C@H]2CN1C(=O)c1ccccc1 | 0.469 | 0.157 (inactive) | 0.28 | 0.354 | 0.546 | 1.95 | 0.137 | -0.459 | -0.549 | 0.851
CC(C)c1ccc(NN2C(C(O)c3cc(C(F)(F)F)cc(C(F)(F)F)c3)C=CC3C(=O)N(c4ccccc4)C(=O)C32)cc1 (stereo not given) | 0.588 | -0.117 (inactive) | 0.0203 | 0.0506 | 0.489 | 2.43 | 0.152 | 0.924 | -0.219 | 0.568
[N-]=[N+]=NCc1ccccc1C[C@]1(C(=O)NCC(O)CO)N=C(c2ccc(OCCCO)cc2)O[C@H]1c1ccccc1 (stereo not given in full) | 0.922 | -0.321 (inactive) | 0.062 | -0.0596 | 0.698 | 2.57 | 0.108 | -0.236 | -0.911 | -0.916
OC([C@@H]1CC(c2ccccc2)=NO1)[C@H]1CC(c2ccccc2)=NO1 (stereo not given in full) | 0.558 | -0.227 (inactive) | -0.0465 | -0.0859 | -0.11 | -0.262 | -0.105 | -0.285 | 0.191 | -0.363
COC(=O)[C@@]1(Cc2ccc(OC)cc2)[C@H]2c3cc(C(=O)N4CCCC4)n(Cc4ccsc4Br)c3C[C@H]2CN1C(=O)c1ccccc1 | 0.885 | 0.387 (inactive) | 0.527 | -0.0677 | 0.877 | 2.83 | 0.0786 | 0.374 | -0.91 | 0.496
Cc1ccc(C(C)CC(O)C2C=CC3C(=O)N(c4ccccc4)C(=O)C3N2Nc2ccc([N+](=O)[O-])cc2)o1 (stereo not given) | 0.861 | -0.608 (inactive) | 0.222 | 0.0129 | 0.788 | 1.96 | 0.67 | 1.32 | 0.595 | 0.977
O=C1O[C@H](c2ccccc2)[C@H](c2ccccc2)N2[C@H]1[C@@H](C(=O)NC[C@H](O)c1ccccc1)[C@]1(C(=O)Nc3ccccc31)[C@H]2c1ccc(OCCO)cc1 | 0.466 | -0.249 (inactive) | -0.0647 | -0.082 | 0.59 | 1.67 | 0.218 | 1.31 | 0.25 | 1.14
O=C(NCc1ccccc1)[C@@]1(CCS(=O)(=O)c2ccccc2)N=C(c2ccc(OCCCO)cc2)O[C@H]1c1ccccc1 | 1.01 | 0.198 (inactive) | 0.471 | -0.0128 | 0.615 | 3.07 | 0.557 | 1.29 | -0.481 | 1.16
COc1ccc(NN2C(C(O)c3ccc([N+](=O)[O-])cc3)C=CC3C(=O)N(C4CCCCC4)C(=O)C32)cc1 (stereo not given) | 0.424 | 0.601 (inactive) | 0.178 | -0.115 | 0.561 | 1.48 | -0.0699 | 1.23 | -0.261 | 0.505
COc1ccc(C(O)C2C=CC3C(=O)N(c4ccccc4)C(=O)C3N2Nc2ccc(C(C)C)cc2)cc1OCc1ccccc1 (stereo not given) | 0.895 | 0.868 (inactive) | 0.307 | 0.194 | 0.576 | 1.78 | 0.902 | 1.33 | -0.443 | 1.12
CC(=O)NCCCC[C@@H]1NC(=O)[C@@H]2C[C@H](C(=O)NCCCCN(C)C)[C@H](c3cccc(OCCO)c3)N2C1=O | -0.374 | 0.714 (inactive) | -0.186 | -0.112 | 0.57 | 0.944 | 0.511 | 0.259 | 0.462 | 0.664
COC(=O)C(CC#Cc1ccc2c(c1)[C@]1(C(=O)N2)[C@H](C(=O)O)[C@H]2C(=O)O[C@H](c3ccccc3)[C@H](c3ccccc3)N2[C@@H]1c1ccc(O)cc1)C(=O)OC | -0.266 | -1.69 (inactive) | -0.274 | -0.181 | 0.66 | 1.07 | 0.898 | 0.661 | -0.872 | -0.417
CC1CC/C=C\[C@H]2OC34C=CCN(c5ccc(Cl)cc5)C(=O)[C@H]3N(CCO)C(=O)[C@]4(C)C2C(=O)O1 (stereo not given in full) | -0.0427 | -0.0662 (inactive) | -0.152 | -0.149 | 0.902 | -0.507 | 0.627 | 0.409 | -0.961 | -0.206
COC(=O)c1c(CC[C@@H](CO)NC(=O)N2CCC[C@H]2Cn2cc(-c3ccccn3)nn2)oc(C(C)=O)c1C(=O)OC | 0.453 | 0.294 (inactive) | -0.118 | -0.171 | 0.428 | 0.043 | 0.274 | 0.882 | -0.394 | 0.419
CCc1oc(CC[C@@H](CO)NC(=O)NCCn2cc(C3(O)CCCCC3)nn2)c(C(=O)OC)c1C(=O)OC | -0.272 | -0.0435 (inactive) | 0.232 | -0.0813 | -0.0227 | 0.376 | 0.731 | 1.18 | 0.915 | 1.11
